Test results reported in PubChem BioAssay (NCATS).
Inconclusive results are not listed. The source made the active and inactive calls. Calls come from the whole dose curve; as a rule, active = well fitted curve in the direction sought with a large enough effect; inconclusive = small, poorly fitted or top-dose-only effect, or another doubt; inactive = no such curve, though single readings can be large; an effect the other way counts as inactive or inconclusive.

Assay: Quantitative High-Throughput drug screen in 47 multiple myeloma cell lines against the NCATS MIPE library collection: MOLP8_DSMZ cell viability assay (AID 1918977); note: nearly all actives have a fitted effect of over 45% in size
Settings: MOLP8 myeloma viability, CellTiter-Glo ATP luminescence, 48 h; series mostly up to 45.8 µM; viability (% of control): at the top concentration
Outline: (§1)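 500 cells/well per myeloma line exposed to pinned MIPE 4.0 compounds for 48 h at 37 °C, 5% CO2. Viability read as ATP by CellTiter-Glo luminescence, normalised to DMSO-only (100%) and media-only (0%) wells.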
Potency is the fitted concentration of half-maximal effect.

SMILES | viability (% of control) | Potency
CCCOc1ccc(C(=O)OCCN(CC)CC)cc1N | 128% (inactive) | –
O=C(NCC1CN(c2ccc(N3CCOCC3=O)cc2)C(=O)O1)c1ccc(Cl)s1 (stereo not drawn) | 108% (inactive) | –
CCCCCCNC(=O)n1cc(F)c(=O)[nH]c1=O | – | 6.62 µM (active)
Nc1ccc(S(=O)(=O)Nc2ccccn2)cc1 | 113% (inactive) | –
CCOC(=O)c1ccc(OC(=O)CCCCCN=C(N)N)cc1 | 91.5% (inactive) | –
CN(Cc1cc(Br)cc(Br)c1N)C1CCCCC1 | 99.7% (inactive) | –
CC(C(=O)O)c1ccc2c(c1)CC(=O)c1ccccc1S2 (stereo not drawn) | 93.7% (inactive) | –
CCN(C)C(=O)Oc1cccc([C@H](C)N(C)C)c1 | 122% (inactive) | –
CC1=NN(c2ccccc2)C(=O)C1 | 137% (inactive) | –
O=NN(CCCl)C(=O)NC1CCCCC1 | 124% (inactive) | –

Assay: Quantitative High-Throughput drug screen in 47 multiple myeloma cell lines against the NCATS MIPE library collection: NCIH929_DSMZ cell viability assay (AID 1918978); note: nearly all actives have a fitted effect of over 35% in size
Settings: NCI-H929 myeloma viability, CellTiter-Glo ATP, 48 h; series mostly up to 45.8 µM; viability, % of control: at the top concentration
Outline: as §1

SMILES | viability, % of control | Potency
CCN(CC)CCn1c(=O)c(Cc2ccc(OC)cc2)nc2ccccc21 | 102% (inactive) | –
CNS(=O)(=O)Cc1ccc2[nH]cc(CCN(C)C)c2c1 | 116% (inactive) | –
CCCOc1ccc(C(=O)OCCN(CC)CC)cc1N | 94.7% (inactive) | –
CC(C)NCC(O)c1ccc(NS(C)(=O)=O)cc1 (stereo not drawn) | 122% (inactive) | –
C[C@@H]1C[C@H]2[C@@H]3CCC4=CC(=O)C=C[C@]4(C)[C@@]3(Cl)[C@@H](O)C[C@]2(C)[C@@]1(OC(=O)c1ccco1)C(=O)CCl | – | 3.32 µM (active)
O=C(NCC1CN(c2ccc(N3CCOCC3=O)cc2)C(=O)O1)c1ccc(Cl)s1 (stereo not drawn) | 113% (inactive) | –
CCCCCCNC(=O)n1cc(F)c(=O)[nH]c1=O | – | 11.8 µM (active)
Nc1ccc(S(=O)(=O)Nc2ccccn2)cc1 | 106% (inactive) | –
O=C(O)C1CCCN(CCC=C(c2ccccc2)c2ccccc2)C1 (stereo not drawn) | 133% (inactive) | –
OC(Cn1cncn1)(Cn1cncn1)c1ccc(F)cc1F | 122% (inactive) | –
CCOC(=O)c1ccc(OC(=O)CCCCCN=C(N)N)cc1 | 114% (inactive) | –
CN(Cc1cc(Br)cc(Br)c1N)C1CCCCC1 | 97% (inactive) | –
COC(=O)Nc1nc2ccc(C(=O)c3ccccc3)cc2[nH]1 | – | 3.72 µM (active)
NC(=O)c1cccc(N)c1 | – | 16.6 µM (active)
CC(=O)[C@H]1CC[C@H]2[C@@H]3CC=C4C[C@@H](O)CC[C@]4(C)[C@H]3CC[C@]12C | 97.5% (inactive) | –
CN(C)CCc1c[nH]c2ccc(CS(=O)(=O)N3CCCC3)cc12 | 89.3% (inactive) | –

SMILES | viability, % of control | Potency
CC(C(=O)O)c1ccc2c(c1)CC(=O)c1ccccc1S2 (stereo not drawn) | 98.5% (inactive) | –
CCN(C)C(=O)Oc1cccc([C@H](C)N(C)C)c1 | 118% (inactive) | –
CC[C@H](NC(C)C)[C@H](O)c1ccc(O)c2[nH]c(=O)ccc12 | 125% (inactive) | –
C[C@@H]1CN(c2c(F)c(N)c3c(=O)c(C(=O)O)cn(C4CC4)c3c2F)C[C@H](C)N1 | 127% [at 23.2 µM] (inactive) | –
CC(C)C1CCC(C(=O)N[C@H](Cc2ccccc2)C(=O)O)CC1 (stereo partly drawn) | 81.5% (inactive) | –
O=NN(CCCl)C(=O)NC1CCCCC1 | 123% (inactive) | –
O=P(O)(O)C(O)(Cc1cccnc1)P(=O)(O)O | 113% (inactive) | –
CC1=CC(=O)c2ccccc2C1=O | – | 9.35 µM (active)
Cc1nnc(C(=O)NC(C)(C)c2nc(C(=O)NCc3ccc(F)cc3)c(O)c(=O)n2C)o1 | 108% (inactive) | –
Nc1nc(N)nc(-c2cc(Cl)ccc2Cl)n1 | 85.1% (inactive) | –
CC1=C(C(=O)O)N2C(=O)[C@@H](NC(=O)C(N)c3ccccc3)[C@H]2SC1 (stereo partly drawn) | 91.6% (inactive) | –
N[C@@H](Cc1ccc(O)c(O)c1)C(=O)O | 108% (inactive) | –
N[C@@H](C(=O)N[C@@H]1C(=O)N2C(C(=O)O)=C(Cl)CS[C@H]12)c1ccccc1 | 113% (inactive) | –
CN1CCCC(n2nc(Cc3ccc(Cl)cc3)c3ccccc3c2=O)CC1 (stereo not drawn) | – | 0.935 µM (active)
COc1ncnc(NS(=O)(=O)c2ccc(N)cc2)c1OC | 108% (inactive) | –

Assay: Quantitative High-Throughput drug screen in 47 multiple myeloma cell lines against the NCATS MIPE library collection: OCIMY1_PLB cell viability assay (AID 1918979); note: nearly all actives have a fitted effect of over 35% in size
Settings: OCI-MY1 myeloma viability, CellTiter-Glo ATP, 48 h; series mostly up to 45.8 µM; viability: at the top concentration
Outline: as §1

SMILES | viability | Potency
CCCN[C@H]1CCc2nc(N)sc2C1 | 106% (inactive) | –
CCN(CC)CCn1c(=O)c(Cc2ccc(OC)cc2)nc2ccccc21 | 98.7% (inactive) | –
CNS(=O)(=O)Cc1ccc2[nH]cc(CCN(C)C)c2c1 | 124% (inactive) | –
CCCOc1ccc(C(=O)OCCN(CC)CC)cc1N | 112% (inactive) | –
CC(C)NCC(O)c1ccc(NS(C)(=O)=O)cc1 (stereo not drawn) | 118% (inactive) | –
O=C(NCC1CN(c2ccc(N3CCOCC3=O)cc2)C(=O)O1)c1ccc(Cl)s1 (stereo not drawn) | 109% (inactive) | –
CCCCCCNC(=O)n1cc(F)c(=O)[nH]c1=O | 90.4% (inactive) | –
Nc1ccc(S(=O)(=O)Nc2ccccn2)cc1 | 124% (inactive) | –
OC(Cn1cncn1)(Cn1cncn1)c1ccc(F)cc1F | 106% (inactive) | –
CCOC(=O)c1ccc(OC(=O)CCCCCN=C(N)N)cc1 | 107% (inactive) | –
COC(=O)Nc1nc2ccc(C(=O)c3ccccc3)cc2[nH]1 | – | 0.833 µM (active)
NC(=O)c1cccc(N)c1 | 123% (inactive) | –
CC(=O)[C@H]1CC[C@H]2[C@@H]3CC=C4C[C@@H](O)CC[C@]4(C)[C@H]3CC[C@]12C | 108% (inactive) | –
CN(C)CCc1c[nH]c2ccc(CS(=O)(=O)N3CCCC3)cc12 | 103% (inactive) | –
CC(C(=O)O)c1ccc2c(c1)CC(=O)c1ccccc1S2 (stereo not drawn) | 111% (inactive) | –
CCN(C)C(=O)Oc1cccc([C@H](C)N(C)C)c1 | 126% (inactive) | –
CC[C@H](NC(C)C)[C@H](O)c1ccc(O)c2[nH]c(=O)ccc12 | 115% (inactive) | –
CC1=NN(c2ccccc2)C(=O)C1 | 97.6% (inactive) | –
O=NN(CCCl)C(=O)NC1CCCCC1 | 107% (inactive) | –
CO[C@@H]1[C@@H](OC(N)=O)[C@@H](O)[C@H](Oc2ccc3c(O)c(NC(=O)c4ccc(O)c(CC=C(C)C)c4)c(=O)oc3c2C)OC1(C)C | 106% (inactive) | –
O=P(O)(O)C(O)(Cc1cccnc1)P(=O)(O)O | 122% (inactive) | –
Cc1nnc(C(=O)NC(C)(C)c2nc(C(=O)NCc3ccc(F)cc3)c(O)c(=O)n2C)o1 | 115% (inactive) | –
Nc1nc(N)nc(-c2cc(Cl)ccc2Cl)n1 | 108% (inactive) | –
CC1=C(C(=O)O)N2C(=O)[C@@H](NC(=O)C(N)c3ccccc3)[C@H]2SC1 (stereo partly drawn) | 122% (inactive) | –
CCOC(=O)c1ccc(C#Cc2ccc3c(c2)C(C)(C)CCS3)nc1 | 106% (inactive) | –
COc1ncnc(NS(=O)(=O)c2ccc(N)cc2)c1OC | 106% (inactive) | –
CC(C)Cn1cnc2c(N)nc3ccccc3c21 | 81.6% (inactive) | –
